Hits are enriched below; roughly 19% of the tested compounds scored in any of these assays.
KB-3-1 cytotox = kills parental KB-3-1 adenocarcinoma cells | KB-3-1 viability, CellTiter-Glo ATP luminescence, 72 h | AID 1347075 | 400,000 tested, 1.4% active | Potency, µM (highest dose often 46.1 µM), hits mostly cytotoxic; also: nearly all actives have a fitted effect of over 60% in size
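Parental KB-3-1 viability, qHTS format: 72 h compound exposure, 37 °C; CellTiter-Glo; media-only wells and DMSO plates as controls; concentration-effect fits on corrected data.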
KB-V1 cytotox = KB-V1 MDR subline cytotoxicity | KB-V1 MDR cells viability, CellTiter-Glo, 72 h | Potency, µM (titrated, usually from 46.1 µM), hits mostly cytotoxic | 400,000 tested, 3.4% active | AID 1347076; also: nearly all actives have a fitted effect of over 60% in size
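Following 72 h at 37 degrees C with compound, KB-V1 cell viability was read by CellTiter-Glo luminescence, medium being phenol-red-free DMEM plus 10% FBS; concentration-response parameters came from normalized, curve-fitted qHTS data.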
TDP1 cell noCPT = qHTS for Inhibitors of human tyrosyl-DNA phosphodiesterase 1 (TDP1): qHTS in cells in absence of CPT | DT40 Tdp1-/- hTDP1 cells, no CPT, ATP luminescence, 48 h | Potency, µM (highest dose often 46.2 µM), without a hit: at the top dose activity change, negative = growth inhibition, hits mostly inhibitors | 420,000 tested, 15% active; also: nearly all actives have a fitted effect of over 55% in size
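DT40 Tdp1-/-;hTDP1 cells, no CPT (DMSO vehicle only), 400 cells/well; compounds pin-transferred; ≥48 hr, 37 °C; CellTiter-Glo 30 min RT dark, luminescence read.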
TDP1 cell CPT = growth inhibition of DT40 Tdp1-/-;hTDP1 cells with camptothecin (screen for TDP1 inhibitors); chicken DT40 Tdp1-/-;hTDP1 cells + 20 nM CPT, ATP luminescence, 48 h; 420,000 tested, 12% active; Potency, µM (top dose mostly 46.2 µM), for inactives: at the highest dose activity change, negative = growth inhibition, actives largely listed as inhibitors; also: nearly all actives have a fitted effect of over 55% in size
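Chicken DT40 Tdp1-/- cells stably complemented with human TDP1 were seeded at 400 cells/well in medium containing 20 nM camptothecin, exposed to pin-transferred compounds, and grown at 37 °C for at least 48 hr. Viability was read as ATP luminescence.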
HT1080NT lethal = kills 2HG-producing HT-1080-NT fibrosarcoma cells; 360,000 tested, 1.6% active; HT-1080-NT fibrosarcoma viability, CellTiter-Glo ATP luminescence, 48 h; Potency, µM (highest dose often 46.1 µM), for inactives: top-dose activity, negative = less viability, hits mostly cytotoxic;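 also: NT is the 2HG producing partner of a matched IDH1 knockdown line; 0% = DMSO-treated cells and -100% = media-only wells without cells; nearly all actives have a fitted effect of over 55% in size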
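HT-1080-NT; 750 cells/well; 5% FBS RPMI; 48 h compound, 37 degrees C; CellTiter-Glo luminescence; curve fitting and curve-class assignment.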
HT1080 IDH1KD tx = HT-1080 IDH1 knockdown cell toxicity (counter line); HT-1080 IDH1 knockdown viability, ATP luminescence, 48 h; 360,000 tested, 2% active; Potency, µM (highest dose often 46.1 µM), without a hit: at the highest dose activity, negative = toxicity, actives largely listed as cytotoxic;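 also: 0% = DMSO wells and -100% = cell-free medium wells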
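HT-1080-IDH1KD cells (IDH1 knocked down), 750/well in RPMI with 5% FBS, treated with compound 48 h at 37 degrees C. Viability by CellTiter-Glo luminescence, normalised to DMSO and no-cell wells; concentration-response curves classed.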
Numbers without * were called inactive; i = inactive; ? = inconclusive; / = not tested or not shown; ! = not active in a repeat; [ ] = remark or other dose. Calls follow the shape of the dose curve; as a rule, active = well fitted curve in the direction sought with a large enough effect; inconclusive = small, poorly fitted or top-dose-only effect, or another doubt; inactive = no such curve, though single readings can be large; an effect the other way counts as inactive or inconclusive. Unless noted, % is scaled to controls: 0 for no effect and ±100 for the full control effect; potency is read from the fitted curve at half-maximal effect.

SMILES	KB-3-1 cytotox	KB-V1 cytotox	TDP1 cell noCPT	TDP1 cell CPT	HT1080NT lethal	HT1080 IDH1KD tx
Cc1ccsc1C(=O)C1CCCN(Cc2ccc(-n3cccn3)cc2)C1 (stereo not given)	i	?	14.6µM*	20.6µM*	-16.1%	?
CCOC(=O)c1sc(/N=C/c2c(O)n(-c3ccccc3)c(=O)[nH]c2=O)c(C#N)c1C	?	11.6µM*	?	?	19.1%	8.9%
COc1ccc(CNCCc2c[nH]c3ccccc23)c(OC)c1C	i	?	7.31µM*	5.8µM*	?	25.9µM*
CCOC(=O)c1cc2c(cn1)[C@@H](CCO)NC2	?	i	-1.7%	0.4%	-2.3%	-0.6%
CC(=O)N[C@@H]1CC[C@@]2(O)[C@H]3Cc4ccc(O)c5c4[C@@]2(CCN3CC2CC2)[C@@H]1O5	i	i	-7.2%	15.0%	-1.5%	6.2%
COc1cc2c(cc1OC)C1C(=O)c3ccc4c(c3OC1CO2)CC(C(C)C)O4 (stereo not given)	?	i	0.0326µM*	0.184µM*	?	?
O=C(O[C@H]1CN2CCC1CC2)N1CCc2ccccc2[C@@H]1c1ccccc1	/	/	21.1µM*	?	/	/
CC(=O)NCC1=C(c2cccc3ccccc23)C[C@@H]2CC[C@H]1N2Cc1ccco1	i	i	?	?	0.9%	-1.4%
CCN1C(=O)/C(=C/c2ccc(N(CC)CC)cc2OC)C(=O)NC1=S	i	i	-17.0%	?	-0.6%	-0.8%
O=C1N=C2SCCN2C(=O)C1Cc1ccc(Cl)cc1 (stereo not given)	/	/	-18.3%	?	/	/
CCOc1ccc(NC(=O)CCNC(=O)N2C[C@H]3C[C@@H](C2)c2cccc(=O)n2C3)cc1	i	i	3.4%	5.5%	-1.6%	1.3%
Cc1ccc(CN2CCCC(C(=O)c3sccc3C)C2)o1 (stereo not given)	i	?	20.6µM*	3.2%	-2.8%	10.6%
COC(=O)C1=C(c2ccc(-c3ccccc3)c(F)c2)C[C@@H]2CC[C@H]1N2C(=O)NCCNC(C)=O	i	i	?	20.6µM*	-2.0%	4.5%
Cc1c(Cl)cccc1NC(=O)c1oc2ccc(S(=O)(=O)N3CCC4(CC3)OCCO4)cc2c1C	/	/	4.11µM*	4.11µM*	/	/
NCCc1cc(O)c(O)cc1O	i	i	3.66µM*	5.17µM*	13.0%	0.0%
CCOP(=O)(Cc1cc(C(=O)CC)c(C)o1)OCC	i	i	?	1.8%	0.3%	0.5%
CCOC(=O)C(NC(=O)C(Cc1ccc(N(CCCl)CCCl)cc1)NC(C)=O)C(C)C (stereo not given)	i	i	5.6%	1.3%	19.7%	0.7%
CCNC(=O)O/N=C(\C)c1sc(-c2ccc(Cl)cc2)nc1C	i	i	18.4µM*	25.9µM*	-4.1%	-13.1%
C[N+]1(CC2COC(c3ccccc3)(c3ccccc3)O2)CCCCC1 (stereo not given)	/	/	18.8µM*	?	/	/
C[C@]12C[C@@H](O)[C@H](O)CC1=CCC1C2CC[C@]2(C)C(=O)CCC12 (stereo not given in full)	i	i	3.7%	-5.9%	0.0%	1.5%
COc1ccc(C(=O)C2CCCN(Cc3cnc(C)s3)C2)cc1OC (stereo not given)	?	?	-23.1%	7.1%	1.4%	-7.5%
CC(=O)O[C@@H]1CC[C@]2(C)C3CC[C@]4(C)C(=O)[C@H](O)CC4C3[C@@H](OC(C)=O)C[C@H]2C1 (stereo not given in full)	i	i	?	?	17.8%	9.5%
OCC1CO1 (stereo not given)	i	i	2.4%	16.5%	2.9%	4.2%
O=c1[nH]cc(F)c(=O)[nH]1	i	i	16.4µM*	18.4µM*	?	?
COc1cc(CNC(=O)CCCC/C=C/C(C)C)ccc1O	i	i	8.91µM*!	11.2µM*!	-12.1%	-14.0%
SMILES	KB-3-1 cytotox	KB-V1 cytotox	TDP1 cell noCPT	TDP1 cell CPT	HT1080NT lethal	HT1080 IDH1KD tx
CC(C)NCC(O)COc1cccc2[nH]ccc12 (stereo not given)	/	/	-18.5%	?	/	/
O=C(CI)c1ccc(Cl)cc1	i	i	-4.0%	-20.2%	/	/
COc1ccccc1CNc1nc(NCc2ccccc2SC)c2sccc2n1	?	?	6.51µM*	6.51µM*	?	18.4µM*
O=P(O)(Oc1ccccc1)c1ccccc1	i	?	-12.8%	-13.7%	14.9%	16.9%
O=C(Cc1cccc(C(F)(F)F)c1)N1CCN(CC(=O)N2CCCC2)CC1	i	i	0.1%	-0.4%	-3.9%	-3.3%
COc1ccc(-c2nnc3n2N(C(C)=O)C(c2ccc(Cl)c(Cl)c2)=C(C(C)=O)S3)cc1	/	/	4.11µM*	3.26µM*	/	/
CCc1nnc(NC(=O)CCc2nc(C3=CCN(C)CC3)no2)s1	i	i	-16.8%	-8.7%	4.7%	18.0%
Cc1ccsc1C(=O)C1CCCN(Cc2cnc(N3CCCC3)s2)C1 (stereo not given)	i	i	18.4µM*	11.6µM*	2.0%	-18.9%
C/C(=N\OC(=O)NC(C)C)c1sc(-c2ccc(Cl)cc2)nc1C	i	i	18.4µM*	?	-4.7%	-19.5%
Cc1ccc(-c2nnc(Nc3ccc(O)cc3)c3ccccc23)cc1S(=O)(=O)N1CCOCC1	?	i	16.4µM*	?	/	/
CC[C@H]1CC2CN3CCc4c([nH]c5cc(OC)ccc45)[C@](C(=O)OC)(C2)[C@H]13	i	i	?	?	2.8%	-1.6%
O=C(Oc1ccccc1)N1CCC2(CCN(Cc3nccs3)CC2)CC1	/	/	?	-29.2%	/	/
CC12CC(O)C3C(CCC4=CC(=O)CCC43C)C1CCC2=O (stereo not given)	i	i	-2.1%	9.2%	1.1%	5.3%
COC(=O)C1=C(c2ccc3ccccc3c2)C[C@@H]2CC[C@H]1N2C(=O)NCCCOC(C)C	i	i	14.6µM*	?	-9.6%	0.0%
Cc1ncc(CN2CCCC(C(=O)c3ccc(C(C)(C)C)cc3)C2)s1 (stereo not given)	?	i	11.6µM*	20.6µM*	-13.1%	-6.3%
O=C(CCn1c(=O)oc2ccccc21)N1CCN(C(c2ccccc2)c2ccccc2)CC1	i	?	?	16.4µM*	1.2%	24.1%
COc1ccc(N2C(=O)CC(N3CCC(n4c(=O)[nH]c5ccccc54)CC3)C2=O)cc1 (stereo not given)	i	i	?	?	7.2%	-4.6%

Compound activity as filed in PubChem BioAssay.
